# Only some compounds are listed: those with a hit (about 15% of all), similar ones and a draw of the others.
# Sm TGR block: inhibitors of Schistosoma mansoni thioredoxin glutathione reductase; Q962Y6; purified TGR, DTNB reduction, TNB absorbance 405 nm; Potency, µM (top dose mostly 114 µM), for inactives: at the top dose activity change, negative = inhibition, usual class: inhibitors; 3% of 360,000 active; also: potency is read from the fitted curve at half-maximal effect; % is scaled to controls: 0 for no effect and ±100 for the full control effect; nearly all actives have a fitted effect of over 60% in size
#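 First, TGR (20 nM dispensed) and NADPH were mixed with compound. Second, a 15 min room-temperature incubation followed. Third, further NADPH and then DTNB were added to start the reaction. Finally, TNB absorbance was monitored kinetically.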
# Pf growth 96h: inhibits malaria parasite growth, 96 h | AID 504834 | Potency, µM (titrated, usually from 28.7 µM), without a hit: at the top dose activity change, negative = inhibition, most hits filed as inhibitors | P. falciparum luciferase reporter growth, 96 h | 6.9% of 320,000 active; also: potency is read from the fitted curve at half-maximal effect; % is scaled to controls: 0 for no effect and ±100 for the full control effect
#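 Parasite growth measured via integrated firefly luciferase reporter in P. falciparum. Infected erythrocytes at 2% hematocrit, 0.05% parasitemia final were treated 96 hours at 37 C under 5% CO2, and luminescence was read.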
# HCV inhibitor: inhibitors of hepatitis C virus infection | Potency, µM (highest dose often 41.8 µM), inactives show at the highest dose activity change, negative = inhibition, actives largely listed as inhibitors | 3.4% of 340,000 active | Huh7.5.1 HCVcc-Cre infection, luciferase reporter, 44 h | AID 651820; also: potency is read from the fitted curve at half-maximal effect; % is scaled to controls: 0 for no effect and ±100 for the full control effect
#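 1,000 cells/well; 4 h culture; + compound; + HCVcc-Cre (~0.5 moi); 44 h; luciferase substrate, RT 15 min; read 15 sec.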
# Pf growth 48h: inhibits P. falciparum growth in the first generation, 48 h; P. falciparum luciferase growth in erythrocytes, 48 h; Potency, µM (doses to about 28.7 µM), without a hit: top-dose activity change, negative = inhibition, usual class: inhibitors; 5.9% of 310,000 active; also: potency is read from the fitted curve at half-maximal effect; % is scaled to controls: 0 for no effect and ±100 for the full control effect
#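 Here the parasites carry a stable luciferase gene and grow inside erythrocytes in Albumax-based RPMI medium with compound for one erythrocytic cycle. Activity is scored as loss of luminescent signal.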
# SARS PLP yeast: inhibitors of SARS-CoV papain-like protease in yeast; S. cerevisiae expressing SARS-CoV PLpro, growth rescue; 0.19% of 330,000 active; Potency, µM (highest dose often 32.9 µM), without a hit: at the highest dose activity, positive = growth rescue, hits mostly activators; calls by dose curve; also: potency is read from the fitted curve at half-maximal effect; 0% is about no effect; nearly all actives have a fitted effect of over 55% in size
# HCMV inh: inhibitors of human cytomegalovirus. HFF cells, HCMV-luciferase reporter, 72 h; stronger effect = lower value. activity change, negative = inhibition, % at 57.5 µM. 4.5% of 410,000 active. AID 1259415; in the data active = activity change below about -60%; inconclusive = no clear call, values can overlap the other calls; inactive = above about -39%; also: % is scaled to controls: 0 for no effect and ±100 for the full control effect
#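 Luciferase read-out from HCMV-luciferase-infected HFFs (MOI 1 PFU/cell) 72 h post infection at 37C; compounds added after 16 h cell attachment; activity normalized between buffer-only basal and Salinomycin (10uM) inhibitor controls.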
# Starred values were filed as active, the others as inactive; ? = inconclusive; · = no result shown; [ ] = remark or other dose. Unless noted, calls follow the shape of the dose curve; as a rule, active = well fitted curve in the direction sought with a large enough effect; inconclusive = small, poorly fitted or top-dose-only effect, or another doubt; inactive = no such curve, though single readings can be large; an effect the other way counts as inactive or inconclusive.
SMILES,Sm TGR block,Pf growth 96h,HCV inhibitor,Pf growth 48h,SARS PLP yeast,HCMV inh
CC1CCN(C(=O)CNC(=O)c2ccc(Br)o2)CC1,·,·,1%,·,-5%,87
CCN1CCCC1CN=Cc1c(O)n(-c2ccccc2)c(=O)c2ccccc12 (configuration not stated),?,5%[5.75 µM],-27%,3.7µM*,3%,-7
CC(=O)NC1[C@H]([C@H](O)[C@H](O)CO)OC(C(=O)O)=C[C@H]1N=C(N)N (some centres not stated),·,-3%,·,10%,·,·
Cc1cc(C(=O)N2CCC2(C)C(=O)O)nn1C(C)(C)C (configuration not stated),·,·,·,·,·,19
NCCNC[C@@H]1COC2(CCCCCCCCCCC2)O1,-1%,7.4µM*,-3%,8.3µM*,-3%,47
O=C1CCN(Cc2ccccc2)C=C1c1ccc(Br)cc1,·,·,10µM*,·,28%,26
COc1ccc(C)cc1NCc1cc(=O)oc2cc(-c3ccccc3)c(O)cc12,-14%,1µM*,?,1.5µM*,0%,31
COc1ccc(CCC(=O)Nc2cccc(S(=O)(=O)N3CCCCCC3)c2)cc1OC,41%,?,?,10µM*,-11%,-18
COc1ccc(OC)c(NC(=O)NNS(=O)(=O)c2ccc(C)cc2C)c1,2%,-13%,27%,9%,2%,-62*
COc1cccc(CC(NC(C)=O)C(=O)NC2CCN(S(=O)(=O)c3ccc(NC(C)=O)cc3)CC2)c1 (configuration not stated),-4%,-2%,-11%,-23%,-2%,0
O=C(c1nc2n(n1)C(c1ccc(Cl)cc1)C=C(c1ccccc1)N2)N1CCOCC1 (configuration not stated),10µM*,4%,-14%,4.1µM*,0%,-3
CCc1ccc(NC(=O)CCCOc2cc(=O)n(C)c3ccccc23)cc1,·,·,·,·,·,-98*
COc1ccc(OC)c(CCNC(=O)c2ccccc2NC(=O)C2=C(C)OCCS2)c1,16%,?,?,?,-9%,?
COc1ccc2c3c([nH]c2c1)[C@H](CO)N(C(=O)C1CCC1)CC31CCN(C(=O)c2ccncc2)CC1,·,·,·,·,·,11
Cc1csc2cc(-c3cccc([N+](=O)[O-])c3)c(-c3cccc([N+](=O)[O-])c3)c[n+]12,-9%,0.47µM*,-1%,1µM*,2%,-33
Cc1ccc2c(c1)C(=O)C(=O)N2CCOc1ccccc1,·,2%,?,5%,-3%,-73*
Cc1cc(=O)c(C(=O)Nc2cccc(C(=O)NC3CC3)c2)nn1-c1ccccc1,·,·,·,·,·,18
COC(=O)CCCC1=CC2=C(c3ccccc3)C(=O)C(C)(OC(=O)C3CCCC3)C(=O)C2=CN1CCc1ccccn1 (configuration not stated),28µM*,?,?,?,-5%,-1
C[C@H](CO)N1C[C@H](C)[C@@H](CN(C)S(=O)(=O)c2ccccc2)Oc2c(NC(=O)CCC(F)(F)F)cccc2C1=O,·,·,-4%,·,-4%,-2
CC1(c2ccc3ccccc3c2)NC(=O)N(CC(=O)N2CCN(Cc3ccc(C#N)cc3)CC2)C1=O (configuration not stated),-28%,-13%,1.3µM*,?,2%,·
CCc1ccc(NC(=O)c2ccc3c(c2)N(Cc2ccc(C)cc2)CCS3)cc1,1%,·,·,·,·,52
CC(C)CNCC(=O)N1c2ccccc2Sc2ccccc21,4%,?,6%,?,?,-71*
CCCOc1ccc(C(=O)CCC(=O)OCC(=O)N(CC)c2c(N)n(Cc3ccccc3)c(=O)[nH]c2=O)cc1,·,·,12%,·,·,30
CC(C)(C)OC(=O)N1CCc2nc3ccccc3c(N)c2C1=O,·,·,·,·,·,-10
CCCCn1nnnc1C(c1cc2ccccc2o1)N1CCN(c2cc(C)nc3ccccc23)CC1 (configuration not stated),·,·,·,·,·,-103*
SMILES,Sm TGR block,Pf growth 96h,HCV inhibitor,Pf growth 48h,SARS PLP yeast,HCMV inh
O=C(Nc1ccc2oc(-c3ccccc3)nc2c1)c1ccc2c(c1)OCCO2,-2%,101%,10µM*,8%,-2%,?
O=C(CCc1nc2ccccc2[nH]1)NCc1ccc2c(c1)OCO2,-12%,-14%,-15%[8.37 µM],8%,4%,2
CC(=O)N1CCN(c2ccc(NCc3ccccc3)cc2)CC1,-46%,·,-24%,44%,-3%,-13
COc1ccc(CCNC(=O)c2ccc3c(c2)N(Cc2ccc(F)cc2)C(=O)CS3)cc1OC,1%,·,·,·,·,-66*
CCC(=O)N(Cc1cc2cc(OC)ccc2[nH]c1=O)c1ccccc1OC,·,·,·,·,·,-24
Cc1cccc(NC(=O)c2ccccc2C(=O)Nc2cccc(C)c2)c1,·,·,15%,·,·,-38
O=C(C[C@@H]1C/C=C/CCCC(=O)O[C@H](c2ccccc2)CNC1=O)N[C@H](CO)Cc1ccccc1,·,·,-9%,·,5%,1
COc1cccc(NC(=O)c2ccc(-c3ccc([N+](=O)[O-])cc3)o2)c1,25µM*,?,-24%,?,-1%,?
C/C(=N\NC(=O)c1ccccc1Cl)c1ccccn1,8%,-5%,?,1.7µM*,9%,-97*
O=C(CCNc1ccc(F)cc1)c1cc2ccccc2o1,0.32µM*,-27%,?,2%,-7%,-3
COc1cc(CN2CCCCCC2)cc(OC)c1,100µM*,1%,7%,7%,17%,35
COc1ccc(NC(=S)Nc2cnc3ccccc3c2)c(OC)c1,40µM*,?,10%,-7%,0%,-20
CN1CCc2nc(SCc3ccc(C(C)(C)C)cc3)c(C#N)cc2C1,1%,?,?,?,-17%,3
COc1ccc(C(=O)N[C@H](C(=O)OCCCOC(=O)[C@@H](NC(=O)c2ccc(OC)cc2)C(C)C)C(C)C)cc1,·,·,?,·,·,-13
CN(C(=O)Oc1ccc(Cl)c2cccnc12)c1ccccc1,-12%,-27%,-6%,?,13%,-21
OC(CN1CCN(c2ccc(F)cc2)CC1)c1ccc(Cl)cc1 (configuration not stated),22%,13µM*,-6%,·,0%,-18
Cc1c(-c2ccccc2)[n+](=O)c2c(n1[O-])CCCC2,7%,82%,4%,73%,0%,15
Cc1c(C(=O)NCc2cccs2)sc(=O)n1Cc1ccc(S(C)(=O)=O)cc1,·,·,·,·,·,-31

# Screening data (PubChem BioAssay)
